Screening data (PubChem)
A selection: hits, their analogues and other compounds. The true share with any hit is near 7.3%.
Vaccinia Venus: qHTS for Stage-Specific Inhibitors of Vaccinia Orthopoxvirus: Venus Reporter Primary qHTS; Potency, µM (series often up to 36.5 µM), without a hit: at the highest dose activity change, negative = inhibition, most hits filed as inhibitors; Vaccinia virus Venus reporter expression, fluorescence; 330,000 compounds, 0.46% hits; calls by dose curve; tested in A549 cells; note: potency is the fitted concentration of half-maximal effect; nearly all actives have a fitted effect of over 30% in size
FMDV antiviral: High Throughput Screening for Foot and Mouth Disease Virus Antivirals | FMDV antiviral cell-based qHTS | Potency, µM (series often up to 57.9 µM), for inactives: at the top dose activity change, negative = inhibition, hits mostly inhibitors | 410,000 compounds, 1.2% hits | AID 1159524, 2015; calls by dose curve; tested in HEK293T cells; note: read-out not given here; potency is the fitted concentration of half-maximal effect; nearly all actives have a fitted effect of over 45% in size
VACV mCherry inh: qHTS for Stage-Specific Inhibitors of Vaccinia Orthopoxvirus: mCherry Reporter Primary qHTS. 310,000 compounds, 0.63% hits. Potency, µM (top dose mostly 36.5 µM), inactives show at the highest dose activity change, negative = inhibition, usual class: inhibitors. Vaccinia virus mCherry reporter infection, fluorescence; calls by dose curve; tested in A549 cells; note: potency is the fitted concentration of half-maximal effect; nearly all actives have a fitted effect of over 35% in size
HCMV antiviral: qHTS Assay for inhibitors of the human cytomegalovirus (HCMV); 410,000 compounds, 4.5% hits; HFF cells, HCMV-luciferase reporter, 72 h; stronger effect = lower value; activity change, negative = inhibition, % at 57.5 µM; in the data active = activity change below about -60%; inconclusive = no clear call, values can overlap the other calls; inactive = above about -39%
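Human foreskin fibroblasts infected with luciferase-reporter HCMV at MOI 1 PFU/cell, compounds at two doses. Luciferase measured 72 h post infection; normalized to buffer-only basal and Salinomycin (10uM) controls.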
HCV inh: qHTS Assay for Inhibitors of Hepatitis C Virus (HCV); 340,000 compounds, 3.4% hits; Potency, µM (series often up to 41.8 µM), for inactives: at the top dose activity change, negative = inhibition, hits mostly inhibitors; Huh7.5.1 HCVcc-Cre infection, luciferase reporter, 44 h; AID 651820, 2012; active = well fitted inhibition curve with a large enough effect; inconclusive = small, poorly fitted or top-dose-only effect, or another doubt; inactive = no such curve, though single readings can be large or run the other way; note: potency is the fitted concentration of half-maximal effect
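Compounds are dispensed onto cells plated 4 h earlier at 1,000 per well, with HCVcc-Cre virus (about 0.5 moi) added next. Following 44 h of culture, luminescent signal is measured for 15 sec after 15 min with substrate at room temperature.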
The depositor's hits bear a star; ! = not confirmed by another sample; [ ] = another dose, or the depositor's remark. % is set by controls: 0 for no effect and ±100 for the full control effect.

What do the screens show for `COc1ccc(N2CCN(CCCNC(=O)c3cc(Nc4ccccc4OC)nc4ccccc34)CC2)cc1`?
Vaccinia Venus: -28%; FMDV antiviral: inconclusive; VACV mCherry inh: inconclusive; HCMV antiviral: inconclusive

How did OC[C@H]1NC[C@H](O)[C@@H](O)[C@H]1O do in these assays?
FMDV antiviral: -23%

Results for O=C(CSc1nnc(-c2ccc3c(c2)OCO3)o1)Nc1ncc(Cl)cc1Cl ?
Vaccinia Venus: -16%; FMDV antiviral: 5%; VACV mCherry inh: -14%; HCMV antiviral: -61*; HCV inh: 0%

How did COc1ccc(C)cc1NC(=O)c1ccc2c(c1)N(Cc1cccc(Cl)c1)C(=O)c1ccccc1S2=O (stereo unspecified) do in these assays?
Vaccinia Venus: -6%; FMDV antiviral: -17%; VACV mCherry inh: inactive; HCMV antiviral: 25

How did O=[N+]([O-])c1nn(-c2ccc3c(c2)OCCO3)n(O)c1=Nc1ccc(Cl)cc1 do in these assays?
Vaccinia Venus: -21%; VACV mCherry inh: -29%; HCMV antiviral: -91*; HCV inh: 7.1µM*

Results for O=C(Nc1cccc(C(F)(F)F)c1)c1ccc2sc([C@H]3C[C@H](O)[C@@H](CO)O3)nc2c1 ?
Vaccinia Venus: inconclusive; FMDV antiviral: 20µM*; VACV mCherry inh: inconclusive; HCMV antiviral: -91*

What do the screens show for `Cc1cccc(NC(=O)Cn2c(O)c(N=NC(N)=S)c3ccccc32)c1`?
Vaccinia Venus: inconclusive; FMDV antiviral: 12%; VACV mCherry inh: inconclusive; HCMV antiviral: 29; HCV inh: inconclusive

What do the screens show for `O=C1c2ccccc2NC(c2ccc(-c3cccc([N+](=O)[O-])c3)o2)N1O` (stereo unspecified)?
Vaccinia Venus: inconclusive; FMDV antiviral: -13%; VACV mCherry inh: 13µM*; HCMV antiviral: -79*; HCV inh: -21%

Results for COc1ccc(Nc2cc(C(=O)NCCCN(C)Cc3ccccc3)c3ccccc3n2)c(OC)c1 ?
Vaccinia Venus: -6%; FMDV antiviral: -16%; VACV mCherry inh: -15%; HCMV antiviral: -26

What do the screens show for `COc1ccccc1C(=O)N(Cc1cc2cc3c(cc2nc1N(C)C)OCO3)CC1CCCO1` (stereo unspecified)?
Vaccinia Venus: -3%; FMDV antiviral: 11%; VACV mCherry inh: -8%

How did c1cc2n(c1)-c1c(ccc3c1OCO3)CNC2c1ccc2c(c1)OCO2 (stereo unspecified) do in these assays?
Vaccinia Venus: -29%; FMDV antiviral: 8%; HCMV antiviral: -8; HCV inh: inconclusive

What do the screens show for `CCOC(=O)C1(Cc2ccccc2C)CCCN(S(=O)(=O)c2cccnc2)C1` (stereo unspecified)?
Vaccinia Venus: -9%; FMDV antiviral: -23%; VACV mCherry inh: -10%; HCMV antiviral: -93*; HCV inh: -6%

How did CC(C)C[C@H](CO)N(Cc1ccccc1)S(=O)(=O)N(Cc1ccccc1)[C@@H](CO)CC(C)C do in these assays?
Vaccinia Venus: inconclusive; FMDV antiviral: inconclusive; VACV mCherry inh: 14µM*!; HCMV antiviral: inconclusive; HCV inh: inconclusive

How did COc1ccc(-c2noc(N3CCC(C(=O)N4CCN(c5cccc(OC)c5)CC4)CC3)n2)cc1 do in these assays?
Vaccinia Venus: -10%[7.34 µM]; FMDV antiviral: inconclusive; VACV mCherry inh: -2%[7.34 µM]; HCMV antiviral: -84*

Results for CCN(CC)c1nc2c(S(=O)(=O)c3cccc(Cl)c3)nnn2c2ccsc12 ?
Vaccinia Venus: -24%; FMDV antiviral: -18%; VACV mCherry inh: inconclusive; HCMV antiviral: -61*

Results for CCOC(=O)c1ccc(NC(=S)NCCc2ccc(F)cc2)cc1 ?
Vaccinia Venus: 4%; FMDV antiviral: inconclusive; VACV mCherry inh: 11%; HCMV antiviral: -24; HCV inh: 11µM*

What do the screens show for `COC(=O)[C@H](Cc1ccccc1)NS(=O)(=O)N[C@@H](Cc1ccccc1)C(=O)OC`?
Vaccinia Venus: 0%; FMDV antiviral: 19%; VACV mCherry inh: inactive; HCMV antiviral: -62*; HCV inh: 11%

Results for Cc1cc(S(=O)(=O)NC(C)C)ccc1OCC(=O)N1CCOCC1 ?
FMDV antiviral: 16%; HCMV antiviral: 28; HCV inh: 19%

How did Cc1nc(CC(=O)N2CCC(n3c(C4CCC4)nc4cccnc43)CC2)cs1 do in these assays?
Vaccinia Venus: -9%; FMDV antiviral: -18%; VACV mCherry inh: 0%
